# Screening results deposited in PubChem BioAssay by The Scripps Research Institute Molecular Screening Center.
# GPR151 activ – human GPR151 activation; PathHunter beta-arrestin GPR151 cells, luminescence; activation, % at 11.2 µM; actives 1% (n = 650,000); in the data active = activation above about 4.9%;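 note: 0% = median of compound wells and 100% = cells with positive control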
# MITF primary – blocks human microphthalmia-associated transcription factor; O75030; AlphaScreen MITF homodimerization, bead proximity signal; inhibition, % at 2.6 µM; actives 0.91% (n = 650,000); AID 1259374; in the data active = inhibition above about 50%;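 note: 0% = vehicle wells with protein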
# FBW7 act – human FBW7 E3 ligase activation, primary screen; Q969H0; AlphaScreen FBW7–phospho-cyclin E peptide binding, activator screen; normalized activity (activation), % at 26.1 µM; actives 0.13% (n = 650,000); AID 1259310; in the data active = normalized activity above about 1.9%;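 note: purified mutant Fbw7 with reduced substrate affinity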
# Target sequence (Q969H0 whole entry, looked up): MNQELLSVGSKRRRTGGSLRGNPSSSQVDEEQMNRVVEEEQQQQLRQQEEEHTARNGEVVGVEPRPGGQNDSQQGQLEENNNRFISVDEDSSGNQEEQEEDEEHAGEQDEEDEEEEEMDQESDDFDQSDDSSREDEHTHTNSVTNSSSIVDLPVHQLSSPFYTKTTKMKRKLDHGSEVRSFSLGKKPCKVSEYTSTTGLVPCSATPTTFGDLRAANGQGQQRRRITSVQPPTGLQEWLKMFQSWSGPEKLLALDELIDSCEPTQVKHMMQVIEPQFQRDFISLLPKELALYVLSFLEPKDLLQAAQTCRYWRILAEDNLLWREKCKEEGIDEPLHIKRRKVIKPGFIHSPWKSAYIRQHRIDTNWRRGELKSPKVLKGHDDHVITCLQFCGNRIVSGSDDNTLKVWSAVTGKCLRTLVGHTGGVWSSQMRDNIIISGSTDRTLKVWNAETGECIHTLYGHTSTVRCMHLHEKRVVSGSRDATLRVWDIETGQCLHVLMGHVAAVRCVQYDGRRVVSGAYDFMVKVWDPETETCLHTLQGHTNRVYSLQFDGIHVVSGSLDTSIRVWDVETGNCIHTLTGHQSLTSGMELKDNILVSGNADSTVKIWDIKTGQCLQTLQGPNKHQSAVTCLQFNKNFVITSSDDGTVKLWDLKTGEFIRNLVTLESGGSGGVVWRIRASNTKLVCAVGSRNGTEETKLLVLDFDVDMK
# TEAD-YAP inh – TEAD-YAP interaction inhibition; actives 1.4% (n = 640,000); HEK-TIYL cells, TEAD-Gal4/YAP UAS-luciferase luminescence; AID 1259422; inhibition, % at 9.12 µM; in the data active = inhibition above about 32%;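 note: 0% = median of test compound wells and 100% = reference inhibitor wells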
# GPR151 confirm – human GPR151 activation, confirmation screen; shares compounds with GPR151 activ; GPR151 PathHunter beta-arrestin cells, luminescence, 90 min; % of EA-reagent control over plate median; AID 1508609; activation, % at 11.2 µM; 6,700 tested, under 10 active;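 active = mean percent activation across replicates above the confirmation screen cutoff of 4.91%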
# GPR119 counter – GPR119 activation, counter-screen for GPR151 activators; shares compounds with GPR151 activ; activation, % at 11.2 µM; GPR119 PathHunter beta-arrestin cells, luminescence, 90 min; 0 = compound-well median, 100 = enzyme-acceptor control; actives 0.3% (n = 6,700);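 active = mean percent activation in the counterscreen above 29.09%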;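 note: counterscreen on off-target GPR119 to flag nonselective hits from the GPR151 activator screen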
# Starred values were filed as active, the others as inactive; · = not tested or not shown. Rows were chosen to be rich in hits. Some 3.4% of all compounds tested hit in one or more screens of this group.
SMILES,GPR151 activ,MITF primary,FBW7 act,TEAD-YAP inh,GPR151 confirm,GPR119 counter
CCCCOc1ccc(C(=O)N2c3ccccc3N3C(c4c(C)c(Cl)c(C)c(Cl)c4C)=NON23)cc1,-1,0,1,5,·,·
Oc1ccc(CCNc2nc(NC3CCN(Cc4ccccc4)CC3)nc3c2ncn3-c2ccsc2)cc1,5.6*,2,0,25,0,9
COc1ccc(S(=O)(=O)Cc2ccccc2)cc1N,1,2,0,-10,·,·
Cn1cccc1C(=O)OCC(=O)NC(=O)NCc1ccccc1,6.2*,7,0,3,2,13
Cc1cc(C)c(/C=C2\SC(N)=NC2=O)c(C)c1,7.8*,-4,0,-3,0,-1
NC(=O)c1ccccc1NC(=O)/C=C/c1ccc(Cl)cc1,-3,3,0,-55,·,·
Cc1cc(/C=C(/C#N)c2cccc(Cl)c2)c(C)n1C,5.6*,1,0,-11,0,0
O=C1NC(=S)S/C1=C\c1ccc(I)o1,-1,48,0,-1,·,·
Cc1ccc(C2(c3ccc(C)cc3)CC2C(=O)NCCc2ccccc2)cc1 (centres undefined),1,6,0,-2,·,·
COc1ccc(-c2noc(CN3CCN(c4ccc(F)cc4)CC3)n2)c(OC)c1OC,6.5*,11,0,0,0,-9
CCc1ccc(CN2CCC(C(=O)NC(C)C)CC2)cc1,0,34,0,7,·,·
Cc1nc(SC2CCCCC2=O)c(C#N)c(-c2cccs2)c1C(=O)Nc1ccccc1 (centres undefined),5.1*,3,0,8,-1,-8
COc1ccc(OCc2cc(C(=O)N3CCCCC3CO)no2)c(Cl)c1 (centres undefined),1,9,0,-42,·,·
COc1cc(OC)c(OC)cc1CN1CCCN(C)CC1,0,37,0,3,·,·
COc1ccc2c(c1)NC1(CCCN(CCN3C(=O)c4ccccc4C3=O)C1)c1cccn1-2 (centres undefined),5.4*,-3,0,1,1,-2
COc1cccn2c(C(=O)Nc3ccc(Cl)cc3)c(C(F)(F)F)nc12,14*,10,0,0,1,8
OC(CNC1CCCC1)COc1ccc2c(c1)CCC2 (centres undefined),12*,-8,0,9,-1,-10
c1ccc(NC2=NCCC2)cc1,7.1*,-1,0,8,0,-6
Cc1cccc(N2CCN(S(=O)(=O)c3ccc(F)c(C(=O)Nc4ccc(Cl)cc4Cl)c3)CC2)c1C,0,24,0,0,·,·
Cc1cccc(Cc2nnc(CCC(=O)NCCCc3cccnc3)o2)c1,3,0,0,-20,·,·
CCOc1ccc(N(C(=O)COC)C2C=CS(=O)(=O)C2)cc1 (centres undefined),1,8,0,6,·,·
COc1cccc(/C=N\Nc2nnc3c(n2)[nH]c2c(C)cccc23)c1,-1,9,0,2,·,·
CC12C=CC(C3OCCO3)(O1)C1C(=O)N(c3ccc(Cl)cc3)C(=O)C12 (centres undefined),6.4*,5,0,12,0,-1
O=C1c2ccccc2NC(c2ccoc2)N1O (centres undefined),1,-2,0,0,·,·
CCC(Sc1ccc2nnc(-c3cccs3)n2n1)C(=O)OC (centres undefined),-2,7,0,11,·,·
SMILES,GPR151 activ,MITF primary,FBW7 act,TEAD-YAP inh,GPR151 confirm,GPR119 counter
CCOc1ccc(NC(=O)C2CC(=O)N(CCO)C(=Nc3ccccc3)S2)cc1 (centres undefined),0,4,0,11,·,·
O=C(Nc1ccc(C(=O)N2CCCC2)cc1)c1ccc(Br)o1,-9,-5,0,-23,·,·
Cc1ccc(-c2nc3ccccc3s2)cc1[N+](=O)[O-],1,-1,0,-32,·,·
COc1ccc(NC(=O)N2CCC(CN3CCOCC3)CC2)cc1OC,6.9*,5,0,5,1,6
COC(=O)C1=C(C)NC(=O)C1(NC(=O)c1ccc(OC)c(OC)c1)C(F)(F)F (centres undefined),13*,-9,0,0,0,-5
CC1Cc2ccccc2N1S(=O)(=O)/C=C/c1ccccc1 (centres undefined),1,-2,0,7,·,·
COc1ccccc1/C=C/CN1CCN(Cc2cccs2)C(CCO)C1 (centres undefined),6.9*,8,0,3,-1,-10
C/C(=N/NC(=O)c1ccccc1[N+](=O)[O-])c1ccc(N2C(=O)C3CCCCC3C2=O)cc1 (centres undefined),-1,8,0,-15,·,·
CSc1ccc(CNc2ncc(-c3ccccc3)n2C)cc1,7.7*,26,0,-3,-1,-4
CCOCCn1c(=NC(=O)CN2C(=O)CCC2=O)sc2cc(Br)ccc21,5.8*,-3,0,10,0,4
CCCN(CCO)Cc1ccc(Cl)cc1Cl,1,-2,0,6,·,·
CC(NC(=O)Nc1ccc(S(N)(=O)=O)cc1)(C(F)(F)F)C(F)(F)F,4.9*,22,0,-2,0,-5
Nc1ncc(Cc2ccccc2)s1,1,-7,0,4,·,·
CC(C)(C)N1C(=O)c2ccc(C(=O)Nc3ccc([N+](=O)[O-])cc3Cl)cc2C1=O,6.6*,4,0,4,0,0
O=C(O)/C=C/C(=O)N(Cc1ccccc1)Cc1ccccc1,5.3*,-5,0,4,1,8
CC(=O)Nc1ccc(NC(=O)c2csc(-c3ccc(C(=O)NC4CC4)cc3)n2)cc1,0,7,0,1,·,·
CC(C)(CO)NC(=O)Nc1ccccc1,1,9,0,9,·,·
COc1cc(Br)cc(C=Nc2ccc3[nH]ncc3c2)c1O,0,6,0,3,·,·
COc1ccccc1CNC(=O)c1sc2nc(C)nc(N3CCCCC3)c2c1C,5.2*,5,0,-8,0,1
COc1cccc(CN2CCN(C(=O)c3cc(OC)cc(OC)c3)CC2)c1,-1,43,0,-5,·,·
CC(NC(=O)COc1ccccc1C#N)c1ccccc1 (centres undefined),-1,-6,0,3,·,·
C/C(=N\NC(=O)c1ccc(N2CCCC2=O)cc1)c1ccccn1,9.1*,-14,0,-1,1,9
CC(C)(C)CC(=O)NCCCS(=O)(=O)N1CCN(c2ccc(F)cc2)CC1,6.6*,10,0,13,1,1
